The source of these data is PubChem BioAssay AID1626 (SRMLSC, 2009).

About 2,000 (0.91%) of roughly 220,000 compounds were called active. Inconclusive results (about 2%) are left out. Rule as the data show it: inconclusive = inhibition above about 80% without an active follow-up result; inactive = below that; test concentration not stated here. Only a sample is shown. Entries with a potency or affinity are not part of this list.

As a reminder, the inhibition is the drop in the measured response relative to a control, in per cent.

The nature of the assay: M. tuberculosis H37Rv growth inhibitors, H37Rv strain (AID 1626).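 Also: bacteria incubated seven days before Alamar blue readout; 0% = bacteria only wells and 100% = bacteria with antibiotic wells.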 The following applies: active compounds read high, concentration not given here.
For `Cc1ccccc1NC(=O)c1ccc(F)c(S(=O)(=O)N2CCCCC2)c1`, the inhibition was -2.34% (inactive).
With `CCn1cc(Br)c(C(=O)Nc2ccc(F)c(Cl)c2)n1`, the inhibition was -11.6% (inactive).
For `CCOCCCNC(=O)c1ccc(NC(C)=O)cc1` the value was -8.03% (inactive); for `CC(=O)C1=C(O)C(=O)N(C)C1c1ccccc1F` (stereo unspecified), 0.41% (inactive); for `CN(C[C@H](Cc1ccccc1)N(C[C@H](CC1CCCCC1)N(CCc1ccccc1)N=O)N=O)N=O`, -1.37% (inactive).
Take `CC(C)Sc1ncc(S(=O)(=O)c2ccccc2)c(=O)[nH]1`: the inhibition was -2.21% (inactive).
For `CCCCn1c(O)c(C(CC)=Nc2ccc3c(c2)CCC3)c(=O)[nH]c1=O` the value was 74.9% (inactive); for `CCCCn1c(O)c(C(C)=Nc2ccc3c(c2)CCC3)c(=O)[nH]c1=O`, 7.92% (inactive); for `C=CCn1c(O)c(C(C)=Nc2ccc3c(c2)CCC3)c(=O)[nH]c1=O`, 54.5% (inactive).
As for `CCCCn1c(O)c(C(CC)=Nc2ccc(C(=O)O)cc2)c(=O)[nH]c1=O`, the figure is -1.19% (inactive); as for `CCCCn1c(O)c(C(CC)=Nc2ccc(OC)cc2OC)c(=O)[nH]c1=O`, -1.05% (inactive); as for `C=CCn1c(O)c(C(C)=Nc2ccc(NC(C)=O)cc2)c(=O)[nH]c1=O`, -0.17% (inactive).
As for `CCCCn1c(O)c(C(C)=Nc2ccc(C(=O)O)cc2)c(=O)[nH]c1=O`, the figure is -16.2% (inactive); as for `C=CCn1c(O)c(C(C)=Nc2ccc(C(=O)O)cc2)c(=O)[nH]c1=O`, -11.5% (inactive).
Take `O=C(O)CC(CNS(=O)(=O)c1cccc2nsnc12)c1ccccc1` (stereo unspecified): the inhibition was 2.51% (inactive).
For `O=C1CC(c2nc3ccccc3[nH]2)CN1c1cccc(C(F)(F)F)c1` (stereo unspecified) the value was 2.87% (inactive).
As for `CN1CCN(C(=S)c2ccc(-c3cccc(Cl)c3Cl)o2)CC1`, the figure is 2.93% (inactive).
`Nc1c(Cl)ncnc1N/N=C/c1cccnc1`: the inhibition was 3.93% (inactive).
As for `Cn1c(N2CCOCC2)cc(=O)n(C)c1=O`, the figure is -3.19% (inactive); as for `COc1ccc(CCNC(=O)CSCc2ccc([N+](=O)[O-])cc2)cc1OC`, -5.73% (inactive); as for `CCN(CC)c1ccc(C(=O)OCC(=O)Nc2ccc3[nH]c(=O)[nH]c3c2)cc1`, 6.23% (inactive).
For `O=C(Nc1ccc(Br)cc1)C1CCCN(S(=O)(=O)c2cccnc2)C1` (stereo unspecified) the value was -3.26% (inactive); for `C=CCn1c(CNC(=O)c2ccco2)nnc1SCC(=O)Nc1cccc(F)c1`, 2.84% (inactive); for `CCn1c(SCc2nc3ccccc3c(=O)[nH]2)nc2ccccc21`, 11.6% (inactive).
For `COc1ccc2cc(C#N)c(N3CCN(C(=O)c4ccccc4C)CC3)nc2c1` the value was 7.93% (inactive).
Consider `COc1ccc2nc(N3CCC(O)CC3)c(C#N)cc2c1`, for which the inhibition was 1.43% (inactive).
For `CC(C)CCNC(=O)CCn1c(=S)oc2ccccc21` the value was -7.67% (inactive); for `CC(=O)c1ccc(NC(=O)C(C)N2CCN(C/C=C/c3ccccc3)CC2)cc1` (stereo unspecified), 53.1% (inactive); for `Fc1ccc(CSc2nnc(-c3cccnc3)n2Cc2ccco2)cc1`, -3.79% (inactive).
As for `CCCc1nc2c(sc3nc4c(cc32)COC(C)(C)C4)c(=O)n1Cc1ccco1`, the figure is -1.51% (inactive); as for `CCCCOC(=O)Nc1sc2c(c1C(=O)OC)CCC2`, -0.74% (inactive).
For `S=c1[nH]nc(CSCc2ccccc2Cl)n1C1CCCCC1` the value was 4.24% (inactive).
Regarding `C#CCOCCOCCOCCNc1nc(N2CCN(C(=O)[C@H](CCCCN)n3cc([C@@H](N)CC(C)C)nn3)CC2)nc(N2CCN(C(=O)[C@H](Cc3cc4ccccc4[nH]3)n3cc([C@@H](N)Cc4ccc(O)cc4)nn3)CC2)n1`, the inhibition is 59% (inactive).
For `C#CCOCCOCCOCCNc1nc(N2CCOCC2)nc(N2CCN(C(=O)[C@H](Cc3cc4ccccc4[nH]3)n3cc([C@@H](N)Cc4ccc(O)cc4)nn3)CC2)n1` the value was 52% (inactive).
On to `C#CCOCCOCCOCCNc1nc(N2CCN(C(=O)[C@H](Cc3cc4ccccc4[nH]3)n3cc(C(N)CC(C)C)nn3)CC2)nc(N2CCN(C(=O)[C@H](CCC(=O)O)n3cc(C(N)[C@H](C)CC)nn3)CC2)n1` (stereo partly specified), for which the inhibition is -7.16% (inactive).
For `C#CCOCCOCCOCCNc1nc(N2CCN(C(=O)[C@H]([C@@H](C)CC)n3cc([C@@H](N)CC(C)C)nn3)CC2)nc(N2CCN(C(=O)[C@H](Cc3cc4ccccc4[nH]3)n3cc([C@@H](N)CC(C)C)nn3)CC2)n1` the value was 33.5% (inactive).
Regarding `C#CCOCCOCCOCCNc1nc(N2CCN(C(=O)[C@H]([C@@H](C)CC)n3cc([C@@H](N)CC(C)C)nn3)CC2)nc(N2CCN(C(=O)[C@H](Cc3cc4ccccc4[nH]3)n3cc([C@@H](N)C(C)CC)nn3)CC2)n1` (stereo partly specified), the inhibition was 45.6% (inactive).
Turning to `C#CCOCCOCCOCCNc1nc(N2CCOCC2)nc(N2CCN(C(=O)[C@H](Cc3cc4ccccc4[nH]3)n3cc([C@@H](N)CC(C)C)nn3)CC2)n1`, the inhibition is -3.36% (inactive).
For the compound `CCOC(=O)C1CCN(C(=O)COc2ccc(S(=O)(=O)N3CCCC3)cc2C)CC1`, the inhibition is 8.86% (inactive).
As for `N/C(=N\c1nc2c(c(=O)[nH]1)CCCC2)Nc1ccc(Oc2ccccc2)cc1`, the figure is 18% (inactive).
As for `Cn1c(=O)c2c(nc(CN3CCC(C(N)=O)CC3)n2Cc2c(Cl)cccc2Cl)n(C)c1=O`, the figure is -2.69% (inactive).
As for `Cc1ccc(/C=C/C(=O)N2CCN(c3ccc(F)cc3)CC2)o1`, the figure is -2.28% (inactive); as for `O=C(/C=C/c1ccc(F)cc1)N1CCCN(C(=O)/C=C/c2ccc(F)cc2)CC1`, 10.8% (inactive); as for `CCOCCn1c(SCC)nc2c1c(=O)[nH]c(=O)n2C`, -10.1% (inactive).
Take `Cc1nn(-c2ccccn2)c(C)c1Oc1ccccc1O`: the inhibition was 7.63% (inactive).
For `Cc1cc(Nc2ccc(Cl)cc2)n(-c2cccc(Cl)c2)n1` the value was 4.87% (inactive); for `Cc1cc(C)nc(-n2nc(C)c(Oc3ccccc3O)c2C)n1`, -0.16% (inactive); for `COc1ccc(Nc2nc(C)cc(=O)[nH]2)cc1`, -16.4% (inactive).
As for `Cc1cc(C)n(-c2nnc(C)c(=O)[nH]2)n1`, the figure is -3.09% (inactive); as for `Cc1cc(C)n(-c2nc(O)cc(=O)[nH]2)n1`, -5.24% (inactive).
For `Cc1ccc(OCC(=O)Nc2ccc(Cl)cc2C(=O)c2ccccc2)cc1` the value was -2.12% (inactive); for `CCOc1ccc(CNC(=S)N/N=C\c2ccc([N+](=O)[O-])cc2)cc1`, 2.73% (inactive); for `O=C(NCC(c1ccco1)N1CCCCC1)C(c1ccccc1)c1ccccc1` (stereo unspecified), 2.31% (inactive).
Take `CC(Oc1ccc(Cl)cc1Cl)c1ccnc2nc(N3CCOCC3)nn12` (stereo unspecified): the inhibition is 7.65% (inactive).
As for `CCOc1ccccc1NC1c2ccccc2C(=O)N1Cc1ccco1` (stereo unspecified), the figure is 11.3% (inactive); as for `O=C1c2ccccc2C(Nc2ccc(S(=O)(=O)N3CCCCC3)cc2)N1Cc1ccco1` (stereo unspecified), 2.32% (inactive); as for `COc1ccc(NC2c3ccccc3C(=O)N2Cc2ccco2)cc1OC` (stereo unspecified), 8.29% (inactive).
For `O=C1c2ccccc2C(Nc2ccc3nc(-c4cccnc4)[nH]c3c2)N1Cc1ccco1` (stereo unspecified) the value was 44% (inactive); for `CCOC(=O)CNC(=O)CSc1nnc(-c2ccc(OC)cc2)n1CC`, -3.53% (inactive).
As for `O=C(c1ccco1)N1CCN(Cc2nc(Cc3ccccc3)no2)CC1`, the figure is -8.56% (inactive).
`CCn1c(-c2ccccc2)ccc(C#N)c1=O`: the inhibition is -9.1% (inactive).
For `C#CCn1c(-c2ccccc2)ccc(C#N)c1=O` the value was 8.84% (inactive); for `CS(=O)(=O)N(CC(=O)Nc1cccc(Cl)c1Cl)c1ccccc1`, -0.62% (inactive).
For `O=C(COC(=O)c1ccc(=O)[nH]c1)Nc1cccc(S(=O)(=O)N2CCOCC2)c1` the value was 9.81% (inactive); for `CC1CCC/C(=N/NC(=O)c2ccccc2-n2cccc2)C1` (stereo unspecified), -3.77% (inactive); for `COc1ccc(-n2c(C)cc(/C=C3\C(=O)NN(c4ccccc4)C3=O)c2C)cc1`, 12.4% (inactive).
For `CC(=O)N(Cc1nc2sc(C)c(C)c2c(=O)[nH]1)C1CCCC1` the value was -8.34% (inactive).
As to `Cc1sc2nc(CN(C(=O)NC3CCCCC3)C3CCCCC3)[nH]c(=O)c2c1C`, the inhibition was 3.17% (inactive).
On to `O=C(Nc1ccncc1)c1ccc(NS(=O)(=O)c2cccc(F)c2)cc1`, for which the inhibition was 7.32% (inactive).
For `CCN(Cc1ccccc1)c1ccc(/C=N/N2CCOCC2)cc1` the value was 2.24% (inactive); for `NC(N)=N/N=C/c1ccccc1`, 12.3% (inactive).
Consider `Cc1ccccc1CN1C[C@@H]2C[C@@H](c3cn[nH]c3-c3ccccc3)N3CCC[C@@]23C1=O`, for which the inhibition is -6.92% (inactive).
Take `O=C(Nc1ccn(Cc2ccccc2F)n1)c1ccc(COc2cc(Cl)ccc2Cl)o1`: the inhibition was 10.4% (inactive).
As for `O=C(Nc1ccn(Cc2c(F)c(F)cc(F)c2F)n1)c1ccc(COc2ccc(Cl)cc2Cl)o1`, the figure is 4.49% (inactive).
As for `O=C(c1ccc(F)cc1F)N1CCN(c2ncccn2)CC1`, the figure is 3.87% (inactive); as for `Cc1[nH]c2ccccc2c1/C=N/n1cnnc1`, 3.82% (inactive); as for `Cc1[nH]c2ccccc2c1/C=N/O`, 57.2% (inactive).
As for `N#CC(C(=O)C1CCCCC1)c1nc2ccccc2[nH]1` (stereo unspecified), the figure is 56.9% (inactive); as for `O=C(Nc1nc2ccccc2[nH]1)C1CC1`, -2.55% (inactive).
Consider `N#CC(C(=O)CCN1C(=O)C2CC=CCC2C1=O)c1nc2ccccc2[nH]1` (stereo unspecified), for which the inhibition is -15.5% (inactive).
On to `O=C(Nc1nc2ccccc2[nH]1)C1CCCC1`, for which the inhibition was -2.34% (inactive).
For `O=C(c1ccc2c(c1)OCCO2)C1CCN(C(=O)c2ccc(F)c(F)c2)CC1` the value was 5.15% (inactive); for `Cc1cc(C)c(C(=O)C[n+]2cccc(C(N)=O)c2)c(C)c1`, -6.58% (inactive).
For `Cc1oc(-c2ccccc2)nc1C(=O)N1CCN(c2ccc(F)cc2)CC1` the value was 0.48% (inactive).
For `Cc1ccccc1-c1ccc(/C=C2/SC(N3CCOCC3)=NC2=O)o1` the value was -0.65% (inactive); for `O=C1N=C(N2CCOCC2)S/C1=C\c1ccc(-c2ccccc2Cl)o1`, 2.45% (inactive).
